{"source": "PubChem BioAssay AID1347416", "about": "(National Center for Advancing Translational Sciences (NCATS), 2020)", "note": "About 1,600 (39%) of roughly 4,100 compounds were called active. Inconclusive results (about 25%) are left out. Calls follow the shape of the dose curve; as a rule, active = well fitted inhibition curve with a large enough effect; inconclusive = small, poorly fitted or top-dose-only effect; inactive = no such curve, though single readings can be large or run the other way. This is one part of the list. Where a call stands in place of a potency, no number is given. Potency is read from the fitted curve at half-maximal effect."}
{"assay": "qHTS Validation assay for Inhibitors of Plasmodium falciparum Dd2 growth in vitro; also: nearly all actives have a fitted effect of over 70% in size", "conditions": "P. falciparum Dd2 in RBCs, SYBR Green growth, 72 h; series mostly up to 28.7 µM", "method_in_brief": "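P. falciparum Dd2-infected red blood cells (2.5% hematocrit, 0.3% parasitemia) grown 72 h at 37 °C under 5% O2 with compounds in a titration, 29 uM to 0.5 nM final. Growth read as SYBR Green-1 fluorescence after ~16 h lysis; artesunate 300 nM as positive control.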"}
{"smiles": "CCOc1ccc(-c2nonc2NC(=O)COc2c(C)cc(C)cc2C)cc1OCC", "Potency": "inactive"}
{"smiles": "CCC(Sc1nc2c(c(=O)n1CC)SC(C)C2)C(=O)OC", "note": "(stereo not given)", "Potency": "inactive"}
{"smiles": "CNC(=O)[C@@H]1C[C@H](n2cc(CN(C)C(=O)NCC3CCCCC3)nn2)CN1", "Potency": "inactive"}
{"smiles": "COc1cc(NC(=O)CSc2nc(-c3ccc(C(C)C)cc3)no2)cc(OC)c1", "Potency": "0.842 µM (active)"}
{"smiles": "CCOC(=O)c1noc2nc(C)n(CC(=O)NC(C)CC)c(=O)c12", "note": "(stereo not given)", "Potency": "inactive"}
{"smiles": "CN(C)CCCNc1ccc(-c2cc(Nc3cccc(Cl)c3)ncn2)cn1", "Potency": "9.44 µM (active)"}
{"smiles": "CCCc1cc(=O)oc2cc(C)cc(OCC(=O)NC3CC3)c12", "Potency": "4.73 µM (active)"}
{"smiles": "Cc1cn2nc(-c3nc(C4CCCN(C(=O)c5cccc(Cl)c5)C4)no3)cc2c(=O)[nH]1", "note": "(stereo not given)", "Potency": "inactive"}
{"smiles": "CC(C)C[C@@H]1N[C@H](C(=O)NC(C)C)Cc2cn(Cc3ccncc3)c3cccc1c23", "Potency": "17.2 µM (active)"}
{"smiles": "Cc1onc(-c2ccc(Cl)cc2)c1-c1ccnn1S(=O)(=O)c1ccc(Cl)cc1", "Potency": "1.88 µM (active)"}
{"smiles": "O=C(NCc1ccc(N2CCCC2)cc1)C1CCCN(c2cnn(Cc3ccccc3)c(=O)c2)C1", "note": "(stereo not given)", "Potency": "10.6 µM (active)"}
{"smiles": "COc1ncccc1-c1nc(-c2c(C)noc2C)cc2c1cc(-c1ccccc1)n2C", "Potency": "13.7 µM (active)"}
{"smiles": "Cc1nn(-c2ccccc2)c2c1C(c1cccnc1)N1C=C(S(=O)(=O)N3CCCCC3)C=CC1=N2", "note": "(stereo not given)", "Potency": "15 µM (active)"}
{"smiles": "CCO[C@H]1OC(C(=O)N2CCN(Cc3ccccc3)CC2)=C[C@@H](C2CCCCC2)[C@@H]1CCCO", "Potency": "inactive"}
{"smiles": "O=C(NCc1nnc2ccc(-c3ccccc3)nn12)c1ccoc1", "Potency": "inactive"}
{"smiles": "OC(C[n+]1ccccc1)c1ccccc1", "note": "(stereo not given)", "Potency": "inactive"}
{"smiles": "Cc1ccc(NC(=O)CSc2n[nH]c(-c3ccccn3)n2)cc1", "Potency": "inactive"}
{"smiles": "Cc1ccc(CNC(=O)c2ccc(N3CCC4(CC3)CC(c3cccc(Br)c3)=NO4)c(NC(=O)c3ccco3)c2)cc1", "Potency": "8.41 µM (active)"}
{"smiles": "Cc1cc(F)ccc1NC(=O)Cn1c(=O)ccc2cc(S(=O)(=O)N3CCC(C)CC3)ccc21", "Potency": "inactive"}
{"smiles": "Cc1ccc(OCC(=O)Nc2ccccc2C(=O)OCc2cc(=O)n3ccsc3n2)cc1", "Potency": "inactive"}
{"smiles": "CC(Oc1ccccc1)C(=O)Nc1nc(-c2ccccn2)cs1", "note": "(stereo not given)", "Potency": "8.41 µM (active)"}
{"smiles": "Cc1cc(Nc2ccc3ccccc3c2)n2ncnc2n1", "Potency": "0.596 µM (active)"}
{"smiles": "COc1ccccc1NC(=O)C1=C(C)Nc2ncnn2C1c1ccccc1C(=O)O", "note": "(stereo not given)", "Potency": "inactive"}
{"smiles": "COC(=O)[C@H](Cc1ccc(OC)cc1)NC(=O)[C@H]1CN(C(=O)Nc2ccccc2)CCN1C(=O)NC(C)C", "Potency": "inactive"}
{"smiles": "Cc1ccc(S(=O)(=O)NCc2nc3nc(C)cc(C)n3n2)c(C)c1", "Potency": "inactive"}
{"smiles": "COc1cc(NS(=O)(=O)c2cnc(N)nc2)cc(OC)c1", "Potency": "inactive"}
{"smiles": "Oc1ccc(-c2ccccc2)cc1CN1CCCCCC1", "Potency": "0.266 µM (active)"}
{"smiles": "COCc1nc(C2CC(NC(=O)c3cc(-c4ccsc4)n[nH]3)C2)cc(=O)[nH]1", "note": "(stereo not given)", "Potency": "inactive"}
{"smiles": "O=C(Nc1c(C(=O)N2CCN(c3ccc(F)cc3)CC2)oc2ccccc12)c1ccco1", "Potency": "inactive"}
{"smiles": "O=C(Cc1ccc(NC(=O)N2CCSc3ncccc32)cc1)NCCc1ccccc1", "Potency": "inactive"}
{"smiles": "Cc1ccc2nc(CCc3ccc(N)cc3)[nH]c2c1", "Potency": "inactive"}
{"smiles": "CCC(=O)N/C(N)=N/c1nc(C)c2cc(C)c(C)cc2n1", "Potency": "9.44 µM (active)"}
{"smiles": "Cc1cc(C)c(Cn2c(=O)n(CCCCC(=O)NCc3ccccc3Cl)c(=O)c3ccccc32)c(C)c1", "Potency": "inactive"}
{"smiles": "COc1ccc(C(=O)NCc2nnc3c(-c4nc(C5CC5)no4)cccn23)c(C)c1", "Potency": "inactive"}
{"smiles": "CCO[C@H]1OC(C(=O)N2CCN(Cc3ccc4c(c3)OCO4)CC2)=C[C@@H](c2cn(C(C)=O)c3ccccc23)[C@@H]1CCCO", "Potency": "8.41 µM (active)"}
{"smiles": "CCOc1ccc(CN2C(=O)c3ccccc3Sc3ccc(C(=O)N4CCN(C)CC4)cc32)cc1", "Potency": "0.299 µM (active)"}
{"smiles": "CC(=O)N1CCCc2cc(S(=O)(=O)N3CCCC(C(=O)Nc4ccc(C)c(C)c4)C3)ccc21", "note": "(stereo not given)", "Potency": "inactive"}
{"smiles": "CC(C)c1ccccc1OCC(O)CN(CC(O)COc1cccc2ccccc12)C(C)C", "note": "(stereo not given)", "Potency": "2.37 µM (active)"}
{"smiles": "COc1cccc(C2=C(C(C)=O)Sc3nnc(C4CCCCC4)n3N2C(C)=O)c1", "Potency": "4.73 µM (active)"}
{"smiles": "O=C(c1ccc2ncccc2c1)N1CCc2c(nc3cc[nH]n3c2=O)C1", "Potency": "inactive"}
{"smiles": "O=C(C1Cn2cccc2C(=O)N1Cc1ccccc1)N1CCN(c2ncccn2)CC1", "note": "(stereo not given)", "Potency": "inactive"}
{"smiles": "N=c1ccn(Cc2ccc(Cl)c(Cl)c2)cc1", "Potency": "6.68 µM (active)"}
{"smiles": "O=c1c2c([nH]c3ccccc13)CCCC2", "Potency": "6.68 µM (active)"}
{"smiles": "O=C1NCCCCCCN(C(=O)c2cnccn2)[C@H]2CCCC[C@@H]12", "Potency": "inactive"}
{"smiles": "N=c1n(N)c2ccccc2n1CC(=O)c1ccc(Br)cc1", "Potency": "inactive"}
{"smiles": "Cn1cccc1CN1CCn2c(nnc2-c2ccccc2)C1", "Potency": "inactive"}
{"smiles": "CC1(COc2cccnc2)COc2ccc(C(=O)NCc3ccc(F)cc3)cc2N1", "note": "(stereo not given)", "Potency": "inactive"}
{"smiles": "CN(C)c1ccnc(Nc2ccc(O)cc2)c1C#N", "Potency": "inactive"}
{"smiles": "Cc1nn(C)cc1CN1CCC(O)(c2ccccc2)[C@H](N2CCCC2)C1", "note": "(stereo not given in full)", "Potency": "inactive"}
{"smiles": "O=C(CC1C(=O)N(Cc2ccccc2)C(=S)N1CCN1CCOCC1)Nc1ccc(F)cc1", "note": "(stereo not given)", "Potency": "5.31 µM (active)"}
{"smiles": "O=C1Nc2ccccc2CN(CC2CC2)C12CCNCC2", "Potency": "inactive"}
{"smiles": "C/C(=N\\Nc1ncnc2sc(C)c(C)c12)c1ccccn1", "Potency": "1.33 µM (active)"}
{"smiles": "c1ccc(CCNc2ccnc3cc4ccccc4cc23)cc1", "Potency": "1.68 µM (active)"}
{"smiles": "O=C(c1cccs1)c1cn(CCOc2ccc(Cl)cc2)c2ccccc12", "Potency": "5.96 µM (active)"}
{"smiles": "CCN(CC)CCNC(=O)c1ccc(NC(=O)c2ccc(S(=O)(=O)N3CCCCCC3)cc2)cc1", "Potency": "8.41 µM (active)"}
